According to PubChem BioAssay AID1159580 (chemical genetic matrix, 2015):
Hit rate of the full screen: of about 5,500 compounds, about 2,000 (36%) were called active. Another 18% or so got no clear call; they are omitted. Cut-off read from the data, not from the text of the source: active = normalized growth mostly below about 0.91 (no sharp cut-off); inconclusive = no clear call, values can overlap the other calls; inactive = mostly above about 0.92. The list shows a part of the results.

Test: chemical genetic growth profiling, strain panel (AID 1159580);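 note: tested at 20 µM; growth read once vehicle control cultures reached saturation at 30 °C; 1 = growth at the plate median or of vehicle wells; lower values mean less growth of the strain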
Details: S. cerevisiae deletion strains, growth OD
[1] = locus YAL013W, strain DEP1, hits give low values
[2] = locus YGR078C, strain PAC10, hits give low values
[3] = locus YJR075W, strain HOC1, hits give low values
[4] = locus YNL322C, strain KRE1, hits give low values
[5] = locus YPL055C, strain LGE1, hits give low values
[6] = locus YPL241C, strain CIN2, hits give low values
[7] = locus YHR030C, strain SLT2, hits give low values

Measured: normalized growth

COc1ccc2c(c1)C13CCCCC1C(C2)N(C)CC3 (stereo unspecified)
inactive: [1] 1.02 | locus YAL040C, strain CLN3, hits give low values 0.995 | locus YCL061C, strain MRC1 (second series), hits give low values 1 | locus YDR363W, strain ESC2, hits give low values 0.952 | locus YER002W, strain NOP16, hits give low values 1 | [2] 0.995 | locus YGR229C, strain SMI1, hits give low values 0.991 | [3] 0.985 | locus YNL128W, strain TEP1, hits give low values 1.01 | locus YNL175C, strain NOP13, hits give low values 1.01 | locus YNL197C, strain WHI3, hits give low values 1.01 | locus YNL224C, strain SQS1, hits give low values 1.01 | [4] 1 | locus YOR083W, strain WHI5 (second series), hits give low values 0.97 | [5] 0.967 | [6] 0.998

CC[C@@H](CO)NC(=O)[C@@H]1C=C2c3cccc4c3c(cn4C)C[C@H]2N(C)C1
inactive: [7] 1 | locus YHR079C, strain IRE1, hits give low values 0.989 | locus YJL095W, strain BCK1, hits give low values 0.981 | locus YJR066W, strain TOR1, hits give low values 0.926 | locus YLR113W, strain HOG1, hits give low values 1.02 | locus YNL183C, strain NPR1, hits give low values 0.928 | locus YOR231W, strain MKK1, hits give low values 1 | locus YPL256C, strain CLN2, hits give low values 0.973

CCOC(=O)CC(=O)CSc1nnc(N)s1
inactive: [1] 0.998 | locus YBR229C, strain ROT2, hits give low values 0.988 | locus YCL061C, strain MRC1, hits give low values 1.04 | locus YDL101C, strain DUN1, hits give low values 1.04 | locus YDR150W, strain NUM1, hits give low values 1 | locus YEL061C, strain CIN8, hits give low values 1 | [2] 1.02 | [7] 1.13 | locus YHR087W, strain rtc3, hits give low values 0.992 | locus YJR043C, strain POL32, hits give low values 1.06 | [3] 1.01 | locus YLR039C, strain RIC1, hits give low values 1 | locus YLR058C, strain SHM2 (second series), hits give low values 0.999 | locus YLR085C, strain ARP6, hits give low values 1.04 | locus YLR262C, strain YPT6, hits give low values 1.01 | locus YML094W, strain GIM5, hits give low values 1.02 | locus YMR219W, strain ESC1, hits give low values 1 | locus YMR263W, strain SAP30, hits give low values 1.02 | locus YMR307W, strain GAS1, hits give low values 0.985 | locus YNL153C, strain GIM3, hits give low values 1.05 | locus YNL298W, strain CLA4 (second series), hits give low values 1.05 | [4] 1.02 | locus YNR030W, strain Alg12, hits give low values 1.02 | locus YOL006C, strain TOP1, hits give low values 1.13 | [5] 0.978 | [6] 1.02 | locus YPR135W, strain CTF4, hits give low values 1.11
